# Laboratory results published in PMC8384837, “Expanding the binding specificity for RNA recognition by a PUF domain”.
# How the values were obtained:
# Experiment in all cases: yeast three-hybrid, YBZ-1, SC-Leu-His + 0.5 mM 3-AT, 4 days
# Settings in all cases: tags: N-Gal4 AD-HA kept; label: inside an RPR1-promoter hybrid RNA with tandem MS2 sites; ssRNA
# [1] = biological target: PUM1 PUF domain R1-RLN (Homo sapiens, UniProt Q14671 828-1176, S863R;R864L;Q867N)
# In short: (§1)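 Each repeat of the Pumilio-1 PUF domain was randomized at its three base-contacting residues, and these libraries were co-expressed from a centromeric plasmid with matching RNA elements in strain YBZ-1. After four days on SC-Leu (input) or SC-Leu-His + 0.5 mM 3-AT (selection), the repeat regions were PCR-amplified and Illumina-sequenced. The interaction score compares variant frequency between input and selection as a log change, computed in log2 with a pseudocount of 1 for absent variants.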
# [2] = biological target: PUM1 PUF domain R1-KFM (Homo sapiens, UniProt Q14671 828-1176, S863K;R864F;Q867M)
# In short: as §1
# [3] = biological target: PUM1 PUF domain R5-MHS (Homo sapiens, UniProt Q14671 828-1176, C1007M;R1008H;Q1011S)
# In short: as §1
# [4] = biological target: PUM1 PUF domain R3-GCR (Homo sapiens, UniProt Q14671 828-1176, C935G;R936C;Q939R)
# In short: as §1
# [5] = biological target: PUM1 PUF domain R3-FRT (Homo sapiens, UniProt Q14671 828-1176, C935F;Q939T)
# In short: as §1
# [6] = biological target: PUM1 PUF domain R8-RHQ (Homo sapiens, UniProt Q14671 828-1176, N1122R;Y1123H)
# In short: as §1
# [7] = biological target: PUM1 PUF domain R5-RNA (Homo sapiens, UniProt Q14671 828-1176, C1007R;R1008N;Q1011A)
# In short: as §1
# [8] = biological target: PUM1 PUF domain R5-RQE (Homo sapiens, UniProt Q14671 828-1176, C1007R;R1008Q;Q1011E)
# In short: as §1
# [9] = biological target: PUM1 PUF domain R5-SKR (Homo sapiens, UniProt Q14671 828-1176, C1007S;R1008K;Q1011R)
# In short: as §1
# [10] = biological target: PUM1 PUF domain R5-RNV (Homo sapiens, UniProt Q14671 828-1176, C1007R;R1008N;Q1011V)
# In short: as §1
# [11] = biological target: PUM1 PUF domain R4-GYV (Homo sapiens, UniProt Q14671 828-1176, N971G;H972Y;Q975V)
# In short: as §1
# [12] = biological target: PUM1 PUF domain R4-ANG (Homo sapiens, UniProt Q14671 828-1176, N971A;H972N;Q975G)
# In short: as §1
# PUM1 PUF domain R1-RLN, sequence (Q14671 828-1176 S863R/R864L/Q867N): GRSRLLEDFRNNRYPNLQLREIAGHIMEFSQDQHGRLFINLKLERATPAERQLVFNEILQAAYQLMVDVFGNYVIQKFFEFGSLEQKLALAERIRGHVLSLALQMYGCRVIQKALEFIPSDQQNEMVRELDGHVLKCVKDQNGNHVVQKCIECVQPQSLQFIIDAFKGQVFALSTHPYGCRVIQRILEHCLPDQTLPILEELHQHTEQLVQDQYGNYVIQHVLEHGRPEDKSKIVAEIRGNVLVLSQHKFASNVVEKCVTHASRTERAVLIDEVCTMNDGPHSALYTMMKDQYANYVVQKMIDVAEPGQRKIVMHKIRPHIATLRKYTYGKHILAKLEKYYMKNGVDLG
# PUM1 PUF domain R5-SKR, sequence (Q14671 828-1176 C1007S/R1008K/Q1011R): as the sequence (Q14671 828-1176 S863R/R864L/Q867N) above, with R36S, L37R, N40Q, C180S, R181K, Q184R counted along it
# PUM1 PUF domain R5-MHS, sequence (Q14671 828-1176 C1007M/R1008H/Q1011S): as the sequence (Q14671 828-1176 S863R/R864L/Q867N) above, with R36S, L37R, N40Q, C180M, R181H, Q184S counted along it
# PUM1 PUF domain R5-RNV, sequence (Q14671 828-1176 C1007R/R1008N/Q1011V): as the sequence (Q14671 828-1176 S863R/R864L/Q867N) above, with R36S, L37R, N40Q, C180R, R181N, Q184V counted along it
# PUM1 PUF domain R1-KFM, sequence (Q14671 828-1176 S863K/R864F/Q867M): as the sequence (Q14671 828-1176 S863R/R864L/Q867N) above, with R36K, L37F, N40M counted along it
# PUM1 PUF domain R3-FRT, sequence (Q14671 828-1176 C935F/Q939T): as the sequence (Q14671 828-1176 S863R/R864L/Q867N) above, with R36S, L37R, N40Q, C108F, Q112T counted along it
sequence,measurement,setting,value
GGCUAGAACUAGUGGAUCCCCCGGCGCCCGGCGGCUCGAGCCCGGGUAAGUGUAAAUCGUCUGCAUGCCGCCGGGCGCCAUGCCUGCAGGUCGACUCUAGAAAACAUG,binding signal,[1],2.71 log2 enrichment (interaction score)
same,binding signal,[2],4.3 log2 enrichment (interaction score)
GGCUAGAACUAGUGGAUCCCCCGGCGCCCGGCGGCUCGAGCCCGGGUAAGUGUGAAUAGUCUGCAUGCCGCCGGGCGCCAUGCCUGCAGGUCGACUCUAGAAAACAUG,binding signal,[3],2.4 log2 enrichment (interaction score)
GGCUAGAACUAGUGGAUCCCCCGGCGCCCGGCGGCUCGAGCCCGGGUAAGUGUAAGUAGUCUGCAUGCCGCCGGGCGCCAUGCCUGCAGGUCGACUCUAGAAAACAUG,binding signal,[4],3.87 log2 enrichment (interaction score)
same,binding signal,[5],4.75 log2 enrichment (interaction score)
GGCUAGAACUAGUGGAUCCCCCGGCGCCCGGCGGCUCGAGCCCGGGUAAGCGUAAAUAGUCUGCAUGCCGCCGGGCGCCAUGCCUGCAGGUCGACUCUAGAAAACAUG,binding signal,[6],5.53 log2 enrichment (interaction score)
GGCUAGAACUAGUGGAUCCCCCGGCGCCCGGCGGCUCGAGCCCGGGUAAGUGUCAAUAGUCUGCAUGCCGCCGGGCGCCAUGCCUGCAGGUCGACUCUAGAAAACAUG,binding signal,[7],2.56 log2 enrichment (interaction score)
same,binding signal,[8],3.37 log2 enrichment (interaction score)
same,binding signal,[9],5.88 log2 enrichment (interaction score)
same,binding signal,[10],2.8 log2 enrichment (interaction score)
GGCUAGAACUAGUGGAUCCCCCGGCGCCCGGCGGCUCGAGCCCGGGUAAGUGUACAUAGUCUGCAUGCCGCCGGGCGCCAUGCCUGCAGGUCGACUCUAGAAAACAUG,binding signal,[11],7.46 log2 enrichment (interaction score)
same,binding signal,[12],3.65 log2 enrichment (interaction score)
GGCUAGAACUAGUGGAUCCCCCGGCGCCCGGCGGCUCGAGCCCGGGUAAGUGUAAAUUGUCUGCAUGCCGCCGGGCGCCAUGCCUGCAGGUCGACUCUAGAAAACAUG,binding signal,[1],2.1 log2 enrichment (interaction score)
GGCUAGAACUAGUGGAUCCCCCGGCGCCCGGCGGCUCGAGCCCGGGUAAGUGUAUAUAGUCUGCAUGCCGCCGGGCGCCAUGCCUGCAGGUCGACUCUAGAAAACAUG,binding signal,[12],2.57 log2 enrichment (interaction score)
